The record followed here is PubChem BioAssay (EPA / NIEHS).

Several values for one entry are separate records, joined by “and”; a condition that tells them apart may be missing. Equal values may be shown once. A structure can be active in one record and inactive in another. Activity calls are given as the source filed them. Rule for the calls: active = hit-call score of the fitted dose curve at least 0.9, where 1 is the maximum; inactive = score below 0.9.

This assay can be described thus: APR_HepG2_NuclearSize_72hr: Apredica 72-hour HepG2 Assay for Nuclear Size (AID 2282925). The following applies: high-content imaging, actives raise or lower the signal. The procedure:
APR_HepG2_72hr is a cell-based, multiplexed-readout assay that uses HepG2, a human liver cell line, with measurements taken at 72 hours after chemical dosing in a 384-well plate.APR_HepG2_NuclearSize_72hr is one of 10 assay component(s) measured or calculated from the APR_HepG2_72hr assay. It is designed to make measurements of cell phenotype, a form of morphology reporter, as detected with fluorescence intensity signals by HCS Fluorescent Imaging technology.Data from the assay component APR_HepG2_NuclearSize_72hr was analyzed into 1 assay endpoint. This assay endpoint, APR_HepG2_NuclearSize_72hr, was analyzed with bidirectional fitting relative to DMSO as the negative control and baseline of activity. Using a type of morphology reporter, measures of all nuclear dna for gain or loss-of-signal activity can be used to understand the signaling at the nuclear-level. Furthermore, this assay endpoint can be referred to as a primary readout, because this assay has produced multiple assay endpoints where this one serves a signaling function. To generalize the intended target to other relatable targets, this assay endpoint is annotated to the cell morphology intended target family, where the subfamily is organelle conformation.
Cells were treated with dimethyl sulfoxide (DMSO) as a solvent control at a final concentration of 0.5% v/v or with compounds in DMSO with a resulting final DMSO concentration of 0.5% v/v. Compound treatment was done at concentrations of 0.39, 0.78, 1.56, 3.12, 6.24, 12.5, 25, 50, 100, and 200 uM in duplicate on each plate. Cells were treated with compounds for 1, 24, or 72 hr. Carbonyl […] m-chloro-phenylhydrazone (CCCP) and taxol were used as positive controls for mitochondrial function and cytoskeletal stability, respectively; DMSO served as the negative control for this experiment. Cells were fixed by the direct addition of 50 uL formaldehyde in Hank's Balanced Salt Solution (HBSS) to a final concentration of 3.7%. After incubation in the fixation medium for 30 min at room temperature (293-298 K), cells were rinsed twice with HBSS and treated with cell permeabilization buffer (16 uL of 0.5% Triton X-100) for 10 min at room temperature (293-298 K) before labeling. For mitochondrial membrane potential and mitochondrial measurements, pre-fixed cells were incubated with 50 uL of MitoTracker Red CMXRos (Invitrogen) at a concentration of 250 nM for 30 min before fixation. In the remaining cases, post-fixed cells were labeled by incubation with a multiplexed mixture of primary antibodies in HBSS for 60 min at room temperature (293-298 K) to detect immunoreactivity of c-Jun (1:500), phospho-histone H3 (1:100), phospho-histone H2A.x (1:200), p53 (1:400), alpha-tubulin (1:200) and Hoechst 33342 (2 ug/mL). Cells were labeled for multiplexed imaging on two separate plates: a) Hoechst 33342, MitoTracker Red, phospho-histone H3, and alpha-tubulin, and b) Hoechst 33342, phospho-histone H2A.x, and c-Jun. A final rinse with HBSS (50 uL) was performed before analysis. The primary and secondary antibodies for the proteins were phospho-histone H3 (rabbit anti-phospho-histone H3 and FITC-donkey anti-rabbit IgG), phospho-histone H2A.x (mouse anti-phospho-histone H2A.x and FITC-donkey anti-mouse IgG), c-Jun (rabbit anti-phospho-c-Jun and Cy3-donkey anti-rabbit IgG), p53 (sheep anti-p53 and Cy5-donkey anti-sheep IgG), alpha-tubulin (mouse anti-alpha-tubulin and Cy5-donkey anti-mouse IgG). These antibodies are available as the CellCiphr HepG2 assay kit (Millipore).Digital images of each well were captured using a Cellomics ArrayScan VTI (Thermo Scientific Cellomics) (0.8 NA objective, 0.63x optical coupler, and XF-93 filter set) at 20x magnification. The images were acquired using the autofocus feature of the ArrayScan instrument, which entails the following steps. First, the camera focuses on channel 1 (Hoechst 33342), where nuclei are identified. Second, a Z offset of 1 um is used for capturing mitochondria (MitoTracker Red). […]
Take `O=C(NC(=O)c1c(F)cccc1F)Nc1ccc(OC(F)(F)C(F)OC(F)(F)F)c(Cl)c1` (stereo not given): the molecule was classed as inactive.

Regarding `COC(=O)c1ccccc1CS(=O)(=O)NC(=O)Nc1nc(OC)cc(OC)n1`, the outcome was inactive.

With `COc1cc(OC)nc(NC(=O)NS(=O)(=O)c2cc(NC=O)ccc2C(=O)N(C)C)n1`, the outcome was inactive.

As for `C#CCN1C(=O)COc2cc(F)c(N3C(=O)C4=C(CCCC4)C3=O)cc21`, the call was inactive.

As for `CCS(=O)(=O)c1cccnc1S(=O)(=O)NC(=O)Nc1nc(OC)cc(OC)n1`, the molecule was called inactive.

Take `O=C(O)COc1ccc(Cl)cc1Cl`: the molecule was classed as inactive.

For `OCCOc1ccccc1`, the molecule was classed as inactive.

Regarding `CCOC1Oc2ccc(OS(C)(=O)=O)cc2C1(C)C` (stereo not given), the call was inactive.

Consider `C[C@H]1[C@H](c2ccc(Cl)cc2)SC(=O)N1C(=O)NC1CCCCC1`, for which the result was inactive.

Consider `COc1nn(CSP(=S)(OC)OC)c(=O)s1`, for which the molecule was called inactive.

As for `O=C1c2ccccc2C(=O)N1SC(Cl)(Cl)Cl`, the result was inactive.

With `Cc1cc(C)nc(NC(=O)NS(=O)(=O)c2ccccc2C(=O)OC2COC2)n1`, the outcome was inactive.

As usually defined, the AC50 is the concentration at which the activity in the assay is half-maximal. With `Oc1cc(Cl)ccc1Oc1ccc(Cl)cc1Cl`, the molecule was called inactive and the AC50 is 36.8 µM (active).

For `COP(=S)(OC)Oc1ccc(SC)c(C)c1`, the result was inactive.

As for `O=S(=O)(O)C(F)(F)C(F)(F)C(F)(F)C(F)(F)C(F)(F)C(F)(F)C(F)(F)C(F)(F)F`, the call was inactive; the concentration at half-maximal activity (AC50) was 110 µM (active) and 9.67 µM (active).

Consider `CCOc1nc(NC)nc(NC(=O)NS(=O)(=O)c2ccccc2C(=O)OC)n1`, for which the molecule was classed as inactive.

As for `CCC(C)(C)C(=O)OC1=C(c2ccc(Cl)cc2Cl)C(=O)OC12CCCCC2`, the result was inactive.

For the molecule `CNC(=O)/C=C(\C)OP(=O)(OC)OC`, the outcome was inactive.

Turning to `COP(=S)(OC)Oc1ccc([N+](=O)[O-])cc1`, the call was inactive.

`CCOCN(C(=O)CCl)c1c(C)cccc1CC`: the call was inactive.

For the molecule `O=C(O)C(F)(F)C(F)(F)C(F)(F)C(F)(F)C(F)(F)C(F)(F)C(F)(F)F`, the molecule was classed as inactive.

`N#Cc1c(Cl)c(Cl)c(Cl)c(C#N)c1Cl`: the molecule was called inactive.

For `CCC(C)Nc1c([N+](=O)[O-])cc(C(C)(C)C)cc1[N+](=O)[O-]` (stereo not given), the result was inactive.

`N#CN`: the result was inactive.

As for `COC(=O)c1ccccc1S(=O)(=O)NC(=O)Nc1nc(C)nc(OC)n1`, the call was inactive.

Regarding `CCCN(CCC)c1c([N+](=O)[O-])cc(C(F)(F)F)cc1[N+](=O)[O-]`, the call was inactive.

As for `CC1(C)C(C=C(Cl)Cl)C1C(=O)OC(C#N)c1ccc(F)c(Oc2ccccc2)c1` (stereo not given), the molecule was classed as inactive.

As to `CC(C)(C)C(O)/C(=C\c1ccc(Cl)cc1Cl)n1cncn1` (stereo not given), the molecule was classed as inactive.

Consider `CNC(=O)Oc1cccc(N=CN(C)C)c1`, for which the result was inactive.

Consider `CC[C@H](C)[C@H]1O[C@]2(C=C[C@@H]1C)C[C@@H]1C[C@@H](C/C=C(\C)[C@@H](O[C@H]3C[C@H](OC)[C@@H](O[C@H]4C[C@H](OC)[C@@H](O)[C@H](C)O4)[C@H](C)O3)[C@@H](C)/C=C/C=C3\CO[C@@H]4[C@H](O)C(C)=C[C@@H](C(=O)O1)[C@]34O)O2` (tested in a mixture with another compound), for which the result was inactive.

`COC(=O)c1ccccc1S(=O)(=O)NC(=O)N(C)c1nc(C)nc(OC)n1`: the call was inactive.

On to `CCC(C)(NC(=O)c1cc(Cl)c(C)c(Cl)c1)C(=O)CCl` (stereo not given), for which the outcome was inactive.

Turning to `CCCN(CCOc1c(Cl)cc(Cl)cc1Cl)C(=O)n1ccnc1`, the molecule was called inactive.

Regarding `COP(=O)(OC)OC=C(Cl)Cl`, the outcome was inactive.

Consider `[2H]C1([2H])[n+]2ccccc2-c2cccc[n+]2C1([2H])[2H]`, for which the outcome was inactive.

With `CC1(c2ccc(Oc3ccccc3)cc2)OC(=O)N(Nc2ccccc2)C1=O` (stereo not given), the call was inactive.

On to `O=S1OCC2C(CO1)C1(Cl)C(Cl)=C(Cl)C2(Cl)C1(Cl)Cl` (stereo not given), for which the outcome was inactive.

With `Clc1ccccc1-c1nnc(-c2ccccc2Cl)nn1`, the call was inactive.
